Experimental data published in PubChem BioAssay AID1626 (SRMLSC, 2009).
The whole screen tested about 220,000 compounds, of which about 2,000 (0.91%) were called active. Roughly 2% stayed inconclusive and do not appear here. The list is a sample of the results. Measured potencies and affinities stand elsewhere. A number with no mark means an inactive call. No stated cut-off is given here; in the data, inconclusive means inhibition above about 80% without an active follow-up result; inactive means below that; test concentration not stated here.

Experiment: M. tuberculosis H37Rv growth inhibitors, H37Rv strain (AID 1626);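 further: bacteria incubated seven days before Alamar blue readout; 0% = bacteria only wells and 100% = bacteria with antibiotic wells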
Conditions: hits give high values, concentration not given here

For Cn1c(-c2ccccc2)c(C(=O)CC#N)c2ccccc21, which inhibition is on record?
Its inhibition is 7.31%.

Which inhibition does the source give for CCn1c(-c2ccccc2)c(C(=O)CCl)c2ccccc21 here?
Its inhibition is 76.1%.

For Cn1cc(C(=O)Cc2ccccc2)c2ccccc21, which inhibition is on record?
Its inhibition is 0.26%.

Which inhibition does the source give for Cn1cc(C(N)=O)c2ccccc21 here?
The inhibition was -2.82%.

With Cc1ccc(-c2ccc(NC(=O)C3C4C=CC(C4)C3C(=O)O)cc2)o1 (centres undefined) as the molecule, how does the inhibition read?
Its inhibition is 66.8%.

Which inhibition does the source give for COCCCN(CCC#N)C(=O)c1c(-c2c(Cl)cccc2Cl)noc1C here?
Its inhibition is -10.4%.

For Cc1cc([N+](=O)[O-])ccc1NC(=O)c1cccc(NC(=O)C(C)C)c1, which inhibition is on record?
The inhibition was 10.8%.

Which inhibition does the source give for COc1cc(NC(=O)c2ccc([N+](=O)[O-])cc2)ccc1NC(=O)C(C)C here?
Its inhibition is 2.5%.

Which inhibition does the source give for COc1ccc(NC(=O)CCSc2nnc(C)s2)cc1 here?
The inhibition was -0.89%.

Which inhibition does the source give for CC(=O)Nc1ccc(S(=O)(=O)N2CCCC(C(=O)O)C2)cc1 (centres undefined) here?
The inhibition was 0.58%.

Which inhibition does the source give for CNc1nc(-c2ccccc2)nnc1C(F)(F)F here?
The inhibition was -2.77%.

Which inhibition does the source give for FC(F)(F)c1cccc(Oc2nc(-c3ccccc3)nnc2C(F)(F)F)c1 here?
Its inhibition is 8.03%.

With Fc1ccc(Oc2nc(-c3ccccc3)nnc2C(F)(F)F)cc1 as the molecule, how does the inhibition read?
Its inhibition is -3.97%.

With Cc1ccc(Sc2nc(-c3ccccc3)nnc2C(F)(F)F)cc1 as the molecule, how does the inhibition read?
The inhibition was 13.4%.

For FC(F)(F)c1nnc(-c2ccccc2)nc1Sc1ccc(Cl)cc1, which inhibition is on record?
The inhibition was 36.4%.

For FC(F)(F)c1nnc(-c2ccccc2)nc1N1CCCC1, which inhibition is on record?
The inhibition was -1.21%.

For COC(=O)CC/C(O)=C1/C(=N)CC(C)(C)CC1=O, which inhibition is on record?
The inhibition was -9.88%.

For CC1CCN(CCCNC(=O)COc2cc(=O)n(C)c3ccccc23)CC1, which inhibition is on record?
Its inhibition is -0.28%.

Which inhibition does the source give for O=C(CCn1c(=O)c2sccc2n(CC(=O)OCc2ccccc2)c1=O)NCc1ccccc1 here?
The inhibition was -4.57%.

With CC(=O)N(Cc1ccc(F)cc1)C1=C(NCCc2ccccc2)C(=O)c2ccccc2C1=O as the molecule, how does the inhibition read?
The inhibition was 16.5%.

Which inhibition does the source give for CC(=O)N(C1=C(N2CCOCC2)C(=O)c2ccccc2C1=O)c1ccc(C(=O)O)cc1 here?
The inhibition was -1.19%.

Which inhibition does the source give for CCC(=O)N(C1=C(NC(C)C)C(=O)c2ccccc2C1=O)C(C)C here?
The inhibition was 3.87%.

For CCC(=O)N(C1=C(NC)C(=O)c2ccccc2C1=O)C(C)C, which inhibition is on record?
The inhibition was 2.12%.

For CCNC(=O)/C=C1\NC(C)(C)Cc2c1ccc1ccccc21, which inhibition is on record?
Its inhibition is -3.91%.

With O=C1OCCC1Sc1nc2ccccc2s1 (centres undefined) as the molecule, how does the inhibition read?
Its inhibition is 6.97%.

Which inhibition does the source give for O=C(CN1CCN(Cc2ccccc2Cl)C1=O)NCc1ccccn1 here?
Its inhibition is 1.55%.

For O=C(NCC1CCCO1)C(c1ccc(F)cc1)N(Cc1ccc(F)cc1)C(=O)Cn1nnc(-c2cccs2)n1 (centres undefined), which inhibition is on record?
Its inhibition is -8.2%.

With O=C(NCCc1nc2ccccc2[nH]1)/C(=C/c1ccc2c(c1)OCO2)NC(=O)c1ccccc1 as the molecule, how does the inhibition read?
Its inhibition is 1.83%.

With O=C(NCCc1nc2ccccc2[nH]1)/C(=C/c1ccc2c(c1)OCO2)NC(=O)c1ccccc1Cl as the molecule, how does the inhibition read?
Its inhibition is 2.62%.

For Nc1nc(N)nc(-c2ccccn2)n1, which inhibition is on record?
The inhibition was -3.41%.

With Cc1n[nH]c(C)c1Cc1c(F)cccc1Cl as the molecule, how does the inhibition read?
The inhibition was -0.71%.

For CC(NCc1ccc(Cl)cc1Cl)C(O)c1ccccc1 (centres undefined), which inhibition is on record?
The inhibition was 5.99%.

For CC1CCCN(S(=O)(=O)c2ccc3c(c2)CCN3C(=O)C2CCC2)C1 (centres undefined), which inhibition is on record?
Its inhibition is 5.83%.

Which inhibition does the source give for ONC(=Nc1ccc(Cl)cc1)c1ccc(Cl)cc1 here?
Its inhibition is -13.7%.

For Cc1nn(-c2ccccc2)c(N)c1C(c1ccccc1)c1c(C)nn(-c2ccccc2)c1N, which inhibition is on record?
Its inhibition is 9.35%.

Which inhibition does the source give for Cc1ccc(C(c2c(C)nn(-c3ccccc3)c2N)c2c(C)nn(-c3ccccc3)c2N)cc1 here?
The inhibition was 6.99%.

For C#CCNC(=O)C1CCN(c2cc(C)nc(-c3ccccc3)n2)CC1, which inhibition is on record?
The inhibition was -0.44%.

Which inhibition does the source give for CCOC(=O)c1cc([N+](=O)[O-])sc1NC(=O)c1ccc(S(=O)(=O)N2CC3(C)CC2CC(C)(C)C3)cc1 (centres undefined) here?
Its inhibition is -0.55%.

Which inhibition does the source give for O=C(O)c1ccc(O)c(N2C(=O)Nc3ccccc3N2O)c1 here?
The inhibition was -1.41%.

For CC[C@@H]1C=C(C)C[C@H](C)C[C@H](OC)[C@H]2O[C@@](O)(C(=O)C(=O)N3CCCC[C@H]3C(=O)O[C@H](/C(C)=C/[C@@H]3CC[C@@H](O)[C@H](OC)C3)[C@H](C)[C@@H](O)CC1=O)[C@H](C)C[C@@H]2OC, which inhibition is on record?
The inhibition was 5.69%.

Which inhibition does the source give for Fc1cccc(CSc2nc3ncc(Cl)cc3[nH]2)c1 here?
Its inhibition is -0.1%.

For CCc1[nH]c(=S)c(C#N)c2c1CCCC2, which inhibition is on record?
Its inhibition is -2.7%.

Which inhibition does the source give for Cc1cccc2cc(/C=C/C(=O)c3ccco3)c(Cl)nc12 here?
The inhibition was 7.5%.

With Cc1ccc(N/C=C/C(=O)c2ccco2)c(O)c1 as the molecule, how does the inhibition read?
The inhibition was -2.39%.

For CCOc1ccc2nc(Cl)c(/C=C/C(=O)c3ccco3)cc2c1, which inhibition is on record?
Its inhibition is 21.5%.

Which inhibition does the source give for COc1cc2cc(/C=C/C(=O)c3ccco3)c(Cl)nc2cc1OC here?
Its inhibition is -1.16%.

With Cc1nc([N+](=O)[O-])cn1CC(=O)NCCCO as the molecule, how does the inhibition read?
The inhibition was 8.65%.

For Cc1ccc(-n2c(CNC(=O)c3cccs3)nnc2SCC(=O)NO)cc1, which inhibition is on record?
The inhibition was 2.75%.

With COC(=O)c1ccc(CN2CCN(Cc3ccccc3)C(CCO)C2)cc1 (centres undefined) as the molecule, how does the inhibition read?
Its inhibition is -3.82%.

With COc1ccc(N(C(=O)c2ccco2)C(C(=O)NC2CCCC2)c2ccc(N(C)C)cc2)cc1OC (centres undefined) as the molecule, how does the inhibition read?
Its inhibition is -5.56%.

With Cc1ccccc1-c1cc2nc(-c3ccc([N+](=O)[O-])cc3)cc(=O)n2[nH]1 as the molecule, how does the inhibition read?
Its inhibition is -6.76%.

With COC(=O)Cc1cc(=O)n2[nH]c(C)c(-c3ccccc3)c2n1 as the molecule, how does the inhibition read?
Its inhibition is -0.6%.

For CCCc1cc(=O)n2[nH]c(C)c(-c3ccccc3)c2n1, which inhibition is on record?
The inhibition was 11.9%.

Which inhibition does the source give for O=c1cc(-c2ccccc2)nc2c(-c3ccccc3)c(C(F)(F)F)[nH]n12 here?
Its inhibition is 2.66%.

For COc1ccc(CCNCC(O)c2ccccc2)cc1 (centres undefined), which inhibition is on record?
The inhibition was -12.7%.

With CC(NC(=O)c1ccccc1NC(=O)c1ccncc1)c1ccccc1 (centres undefined) as the molecule, how does the inhibition read?
Its inhibition is 6.19%.

With CC(C)OC(=O)/C(=C\c1cccc2ccccc12)NC(=O)c1ccccc1 as the molecule, how does the inhibition read?
Its inhibition is 11.6%.

With N/C(=N\OC(=O)c1ccc(Cl)cc1)c1[nH]ncc1Br as the molecule, how does the inhibition read?
The inhibition was -8.82%.

With CC(C)(C)NC(=O)c1ccc2c(c1)N(CC(=O)N1CCN(c3ccc(F)cc3)CC1)C(=O)C(C)(C)O2 as the molecule, how does the inhibition read?
Its inhibition is 8.11%.
